Results taken from PubChem BioAssay.
Activity calls are given as the source filed them.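 The calls were made as follows: active = visual image review flags a hit and inhibition of aggregation exceeds 20%; inconclusive = visual hit but inhibition at or below 20%; inactive = no hit on visual image review.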

Test: inhibitors of mutant huntingtin aggregation, primary screen, imaging, exon1htt(103Q)mCFP cells, high-content imaging (AID 483);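 also: compound exposure lasted 3 days before fixation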;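 as to nuclei count: percent of the per-plate median nuclei count of sample wells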
Settings: exon1htt(103Q)mCFP cell line, aggregate imaging, at 2 µM; inhibition of aggregation: stronger effect = higher value; nuclei count: measured here: cell count, toxicity

Compound | nuclei count | inhibition of aggregation
Nc1nonc1N1CCCCC1 | 107% | -6.7% (inactive)
CC1NC2(C(=O)N(Cc3ccccc3)c3ccccc32)C2C(=O)N(c3ccccc3)C(=O)C12 (stereo not given) | 113% | 2.9% (inactive)
CCNC(=O)C1CC(=O)N(Cc2ccc3c(c2)OCO3)C(=Nc2ccc(F)cc2)S1 (stereo not given) | 109% | -38.8% (inactive)
N/C(=N/O)c1nc(N2CCCC2)nc(N(c2ccccc2)c2ccccc2)n1 | 90.7% | -18.1% (inactive)
O=C(CC1Oc2ccc(Cl)cc2NC1=O)NC1CCCCCC1 (stereo not given) | 51.7% | 19.5% (inactive)
O=C(CSc1n[nH]c(-c2ccco2)n1)Nc1sc2c(c1C(=O)Nc1ccccc1)CCCC2 | 88.7% | 3.5% (inactive)
Cc1nc2ccc(S(=O)(=O)NCC(=O)N3CCc4ccccc4C3)cc2s1 | 91.2% | 1.5% (inactive)
CN(C1CCCCC1)S(=O)(=O)c1ccc(S(=O)(=O)N2CCN(CCC#N)CC2)cc1 | 124% | 28.2% (inactive)
CCOC(=O)C(NC(=O)Nc1ccccc1)(OCC)C(F)(F)F (stereo not given) | 97.9% | -2.5% (inactive)
Cc1ccc(NC(=O)CCC(=O)O)cc1F | 97.1% | -13.4% (inactive)
Cc1cc(C)n(-c2cc(N3CCOCC3)ncn2)n1 | 89.8% | 3% (inactive)
CC1CCCC(C)N1C(=O)COC(=O)c1ccc[nH]c1=O (stereo not given) | 98.4% | 3.4% (inactive)
COc1ccc(N(CC(=O)Nc2cc(C)ccc2C)S(=O)(=O)c2c(C)nn(C)c2C)cc1 | 65.3% | 30.5% (inactive)
Cc1ccc(-c2cc3nc4c(c(=O)n3[nH]2)CCCC4)cc1 | 73.1% | -8.5% (inactive)
CCSc1oc(-c2cccs2)nc1S(=O)(=O)c1ccccc1 | 101% | -10.8% (inactive)
CNC(=O)c1nnn(Cc2ccccc2)c1NC(C)=O | 102% | -9.5% (inactive)
O=C(CSc1nnc2ccccn12)NCCN1C(=O)CSC1=O | 94.1% | -2.4% (inactive)
CC(=O)Nc1cccc(NC(=O)c2ccco2)c1 | 122% | -7.1% (inactive)
O=C(CSc1nc2ccsc2c(=O)n1NC(=O)c1ccccc1)Nc1nccs1 | 98.2% | 4% (inactive)
O=S(=O)(c1ccccc1)N1CCN(S(=O)(=O)c2ccccc2)C1 | 95% | -0.4% (inactive)

Compound | nuclei count | inhibition of aggregation
CN(C)S(=O)(=O)c1cccc(C(=O)Nc2cccnc2)c1 | 103% | 0% (inactive)
COc1ccc(Cn2nnnc2CN2CCOCC2)cc1 | 108% | -2.3% (inactive)
Cc1cc(NS(=O)(=O)c2ccccc2)no1 | 97% | -5.5% (inactive)
O=C(/C=N/O)NCc1ccncc1 | 98.3% | 0.7% (inactive)
Cc1cc(C(=O)NCc2ccc(S(N)(=O)=O)cc2)cs1 | 108% | -10.8% (inactive)
CCn1cc(C(=O)N2CCOCC2)c(=O)c2cc(S(=O)(=O)N(C)C3CCCCC3)ccc21 | 84.2% | 3.9% (inactive)
CCc1nnc(NC(=O)NCN2C(=O)C3C4C=CC(C4)C3C2=O)s1 (stereo not given) | 92.9% | 3.2% (inactive)
CC(=O)c1cc(Cl)ccc1OC(=O)c1ccco1 | 106% | -8.1% (inactive)
CCOC(=O)CSc1nc2sc(C)c(C)c2c(=O)n1C | 76.8% | 25.6% (inactive)
O=C(c1ccco1)N1CCN(CCCCN2C(=O)c3ccccc3C2=O)CC1 | 89.1% | 16% (inactive)
CS(=O)(=O)N(CC(=O)NCc1ccncc1)Cc1ccc(Cl)cc1 | 107% | -13.4% (inactive)
CC1CCc2c(sc(N)c2C(N)=O)C1 (stereo not given) | 88.3% | 6.1% (inactive)
Cc1cc2ccccn2c1C(=O)c1ccncc1 | 77.4% | 11.7% (inactive)
Cc1nnc(SCC(=O)NCCN2C(=O)CSC2=O)s1 | 65.4% | 19.8% (inactive)
CCOC(=O)c1cccc(NC(=O)CNS(=O)(=O)c2cccs2)c1 | 108% | -11.6% (inactive)
COc1ccc(NC(=O)CS(=O)CC(=O)Nc2cc(Cl)ccc2OC)cc1 (stereo not given) | 71.7% | 5.3% (inactive)
O=C(NCCc1c[nH]c2ccccc12)c1cnc2n(c1=O)CCS2 | 103% | -8.9% (inactive)
COc1ccc2c(c1)cc(C(=O)O)n2C | 77.6% | -20.2% (inactive)
COc1cc2c(cc1OC)CN(CC(=O)Nc1cccc(C)c1)CC2 | 98.6% | -6.2% (inactive)
COc1ccc(-n2c(=O)[nH]cc(C(=O)Nc3ccc(NC(C)=O)cc3)c2=O)cc1 | 49.8% | 22.1% (inactive)
